This note sets out measurements from PubChem BioAssay AID977607 (Broad Institute, 2014).

Structures are written as SMILES. The whole screen tested about 1,500 compounds, of which about 460 (31%) were called active. About 1% were inconclusive and are not listed.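 How the source made its calls: active means curve reaches 40% activation over neutral controls at an AC40 no higher than the top valid tested concentration; inconclusive means no clear call, values can overlap the other calls; inactive means signal moving opposite to the expected increase, and the rest.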 A selection follows. Potency and affinity values are given separately.

This assay in a line: GLuc-reported insulin release enhancers, glucose-stimulated beta cells – cell-based, INS-1E, Gaussia luciferase, luminescence, cherry-pick, set 2, dose response (AID 977607).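 Further: 0% = median of the plate neutral control wells.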 As to conditions: INS-1E GLuc insulin secretion reporter, 2-3 h, stronger effect = higher value.
The mark [1] stands for this setting: at 35 µM, 100% = signal doubled over neutral wells unless noted.

For `Cc1ccnc(NS(=O)(=O)c2ccc(NC(=O)CCc3ccccc3)cc2)n1`, under setting [1], the max activation is 33.7% [at 1.2 µM, 100% = signal doubled over neutral wells] (inactive). Still for that read-out and setting: next, `Cc1ccc2c(=O)cc(C(=O)NC3CCS(=O)(=O)C3)oc2c1C` (centres undefined): -12.4% [at 0.046 µM, 100% = signal doubled over neutral wells] (inactive); `COc1ccc2oc(C(=O)Nc3nnc(C)s3)c(C)c2c1`: -20% [at 0.015 µM, 100% = signal doubled over neutral wells] (inactive). On the same count and under the same terms, next, `CCC(=O)Nc1ccc(C(=O)N/N=C/c2cccnc2)cc1`: -26.1% [at 3.8 µM, 100% = signal doubled over neutral wells] (inactive). Take `CCc1nc(N)nc(N)c1-c1ccc(Cl)c(N=[N+]=[N-])c1`: the max activation (at 0.046 µM, 100% = signal doubled over neutral wells) was -14.5% (inactive) and the max activation (at 1.2 µM, 100% = signal doubled over neutral wells) is -22.8% (inactive). Turning to `Cc1ccc(-c2csc(NC(=O)CCCc3cccs3)n2)cc1`, the max activation under setting [1] is 22% [at 0.42 µM, 100% = signal doubled over neutral wells] (inactive).

Consider `CCCc1nc2n[nH]c(N)c2c2c1COC(C)(C)C2`, for which the max activation under setting [1] was 19.9% (inactive). For `COc1ccc(CN(C)C(=O)COc2cccc(-n3cnnn3)c2)cc1OC`, under setting [1], the max activation is 25.6% (inactive).

As to `COc1ccc(-c2cc(C(=O)N3CCCCCC3)no2)cc1OC`, the max activation under setting [1] is -22% [at 3.8 µM, 100% = signal doubled over neutral wells] (inactive). As to `COc1ccccc1CNS(=O)(=O)c1cc(-c2cc(C)no2)ccc1C(C)C`, the max activation under setting [1] is -29.2% (inactive). Still for that read-out and setting: next, `COCCNC(=O)c1ccc(N(C)S(=O)(=O)c2ccc(OC)c(OC)c2)cc1`: 19.5% [at 0.005 µM, 100% = signal doubled over neutral wells] (inactive); `C=CCc1cccc(/C=N/NC(=O)CCC(=O)Nc2ccc(C)cc2)c1O`: -34.3% (inactive). With `O=C(N/N=C/c1cc(Cl)ccc1O)c1ccc(Br)cc1`, the max activation under setting [1] was -24.4% [at 3.8 µM, 100% = signal doubled over neutral wells] (inactive). On the same count and under the same terms, then `Cc1nc2ccccc2c(=O)n1/N=C/c1ccc(N(C)C)cc1`, with -10.6% [at 1.2 µM, 100% = signal doubled over neutral wells] (inactive). On to `CCc1nc2c(OCCC3CCCCC3)cccn2c1N(C)C(=O)c1ccco1`, for which, under setting [1], the max activation was -35% (inactive). As to `Cc1ccccc1CN(C)Cc1cc(=O)oc2c(C)c(C)ccc12`, the max activation under setting [1] was -33.3% (inactive). Same read-out and setting: then `O=C(c1ccccc1)N(C(=O)c1ccccc1)N1CCCC1`, with 28.2% [at 0.046 µM, 100% = signal doubled over neutral wells] (inactive). Still for that read-out and setting: next, `O=C(O)CCN1c2ccccc2Sc2ccccc21`: -23% [at 3.8 µM, 100% = signal doubled over neutral wells] (inactive); `COc1ccc(/C=N/Nc2ncnc3c2[nH]c2ccccc23)c(OC)c1OC`: -28.4% [at 0.005 µM, 100% = signal doubled over neutral wells] (inactive). The same measure, in the same setting: then `O=C(CCc1ccccc1)NNC(=O)COc1ccccc1Cl`, with 22.3% [at 0.42 µM, 100% = signal doubled over neutral wells] (inactive); and `c1ccc2c(N3CCCCC3)nc(N3CCCC3)nc2c1`, with 34.7% (inactive).

Consider `O=S(=O)(N1CCOCC1)n1c(Cc2ccccc2)nc2ccccc21`, for which, under setting [1], the max activation is -18.5% [at 0.046 µM, 100% = signal doubled over neutral wells] (inactive). As to `CCOC(=O)C1CCCN(C(=O)c2cccnc2Oc2ccccc2)CC1` (centres undefined), under setting [1], the max activation is 48.6% [at 1.2 µM, 100% = signal doubled over neutral wells] (inactive). Turning to `COc1ccc(CCNCc2cc3ccc(C)cc3[nH]c2=O)cc1OC`, the max activation under setting [1] was 20.9% [at 11 µM, 100% = signal doubled over neutral wells] (inactive).

With `COC(=O)[C@]1(Cc2ccccc2)N[C@H](CN(C)C(=O)Nc2ccc(C)cc2)[C@@H]2C(=O)N(C)C(=O)[C@@H]21`, the max activation under setting [1] was -13.8% [at 11 µM, 100% = signal doubled over neutral wells] (inactive). On the same count and under the same terms, next, `O=C(Nc1ccc(S(=O)(=O)N2CCOCC2)cc1)c1ccc(=O)[nH]c1`: -14.6% [at 0.046 µM, 100% = signal doubled over neutral wells] (inactive); `O=C(NCc1ccc(Cl)cc1)c1cc(=O)[nH]c2ccc(S(=O)(=O)N3CCOCC3)cc12`: 27.5% [at 0.005 µM, 100% = signal doubled over neutral wells] (inactive). Turning to `CCN(Cc1ccccc1)S(=O)(=O)c1ccccc1Br`, the max activation under setting [1] was -30.7% (inactive). For the molecule `CC/C(O)=C1\C(=O)CC(C)(C)CC1=Nc1ccccc1C`, the max activation under setting [1] is -12.4% [at 0.046 µM, 100% = signal doubled over neutral wells] (inactive).

Turning to `CCCC(=O)Nc1ccc(N2CCN(S(C)(=O)=O)CC2)cc1`, under setting [1], the max activation is -16% [at 11 µM, 100% = signal doubled over neutral wells] (inactive). The same measure, in the same setting: then `CCc1onc(C)c1C(=O)Nc1ccc(N2CCOCC2)cc1`, with -20.7% [at 11 µM, 100% = signal doubled over neutral wells] (inactive). The same measure, in the same setting: next, `CCn1c(C)nc2cc(S(=O)(=O)C(F)(F)F)ccc21`: -18% [at 0.135 µM, 100% = signal doubled over neutral wells] (inactive); `COC(=O)c1scc(C)c1NC(=O)CC1NCCNC1=O` (centres undefined): -9.21% [at 0.0016 µM, 100% = signal doubled over neutral wells] (inactive); `O=C(O)c1ccc(S(=O)(=O)NCc2ccc3c(c2)OCO3)cc1`: -14.4% [at 0.42 µM, 100% = signal doubled over neutral wells] (inactive). With `O=C(c1ccc2c(c1)OCO2)N1CCN(S(=O)(=O)c2ccccc2)CC1`, the max activation under setting [1] is -16.9% [at 0.42 µM, 100% = signal doubled over neutral wells] (inactive).

As for `COc1ccc(S(=O)(=O)N(C)c2ccc(C(=O)NCC3CCCO3)cc2)cc1OC` (centres undefined), the max activation under setting [1] is -7.27% [at 1.2 µM, 100% = signal doubled over neutral wells] (inactive). On the same count and under the same terms, next, `CC(=O)c1cccc(Nc2ncnc3ccc(Br)cc23)c1`: -20.3% [at 0.0016 µM, 100% = signal doubled over neutral wells] (inactive); `COC(=O)COc1ccc(C)cc1-n1nc2ccccc2n1`: 22.5% (inactive).

`CCOc1cc(C(=O)N(C)CC(=O)Nc2cccc3ccccc23)ccc1OC`: the max activation under setting [1] is 18.1% [at 11 µM, 100% = signal doubled over neutral wells] (inactive).

Consider `COc1cccc(-c2nnn(CC(=O)O)n2)c1`, for which the max activation under setting [1] is -16% (inactive).

With `CN(C)S(=O)(=O)c1cccc(-c2csc(N/N=C/c3ccco3)n2)c1`, the max activation under setting [1] is -17.2% [at 3.8 µM, 100% = signal doubled over neutral wells] (inactive). Turning to `CCc1cccc(NC(=O)C2CCCN2S(=O)(=O)c2ccc3c(c2)n(C)c(=O)c(=O)n3C)c1` (centres undefined), the max activation under setting [1] is -17.8% (inactive). Consider `CCOc1cc(OCC)cc(C(=O)Nc2cccnc2)c1`, for which the max activation under setting [1] is 14.6% [at 1.2 µM, 100% = signal doubled over neutral wells] (inactive). Still for that read-out and setting: then `C=C1[C@@H](O)[C@H](CC(C)C)N(Cc2ccccc2Br)S1(=O)=O`, with -22.8% (inactive).

Turning to `COc1ccc(-n2c(-c3ccc(Cl)cc3)c[nH]c2=S)cc1`, under setting [1], the max activation was 14.5% (inactive). For the molecule `CCCOc1ccc(/C=N/NC(=O)C(=O)Nc2ccccn2)cc1`, the max activation under setting [1] is 19.6% (inactive). On the same count and under the same terms, then `CC(C)CCC(O)(CCC(C)C)C(=O)NN1CCCCC1`, with 26.3% [at 0.015 µM, 100% = signal doubled over neutral wells] (inactive); and `O=c1cc(Cl)[nH]c(=O)n1Cc1ccccc1`, with -18% [at 0.135 µM, 100% = signal doubled over neutral wells] (inactive). For `Cc1cc(C(=O)Nc2cccc(O)c2)c(C)o1`, under setting [1], the max activation is 50.1% [at 0.135 µM, 100% = signal doubled over neutral wells] (inactive). On the same count and under the same terms, next, `Cc1ccc(NC(=O)c2ccccc2-c2ccccc2C(=O)O)cc1C`: -15.4% [at 0.046 µM, 100% = signal doubled over neutral wells] (inactive); `CCCn1nc(C(=O)NC2CC2)c2ccccc2c1=O`: -11.7% [at 0.135 µM, 100% = signal doubled over neutral wells] (inactive). As for `CCCn1nc(C(=O)NC2CCCC2)c2ccccc2c1=O`, under setting [1], the max activation is 14.9% [at 0.135 µM, 100% = signal doubled over neutral wells] (inactive). Turning to `CCNc1nc(C)nc2c1oc1ccccc12`, the max activation under setting [1] was 20.6% [at 11 µM, 100% = signal doubled over neutral wells] (inactive). Turning to `CC(C)Oc1cccc(C(=O)C2CCCN(C(=O)CCc3cnn(C)c3)C2)c1` (centres undefined), the max activation under setting [1] is -16.9% [at 0.0016 µM, 100% = signal doubled over neutral wells] (inactive).

On to `CCCCCCc1cc2cc(C(=O)Nc3cccc(OC)c3)c(=O)oc2cc1O`, for which, under setting [1], the max activation is -54.3% [at 1.2 µM, 100% = signal doubled over neutral wells] (inactive). Still for that read-out and setting: then `COc1ccc(Cl)cc1C(=O)Nc1cccc(-c2ccc3nncn3n2)c1`, with -16.9% [at 0.015 µM, 100% = signal doubled over neutral wells] (inactive). Still for that read-out and setting: then `COCCn1c(=O)[nH]c2cc(C(=O)Nc3cc(OC)c(OC)c(OC)c3)ccc2c1=O`, with -21.3% [at 11 µM, 100% = signal doubled over neutral wells] (inactive). The same measure, in the same setting: next, `Cc1ccnc(NC(=O)Nc2ccc(Br)cc2Cl)c1`: -16.6% [at 0.0016 µM, 100% = signal doubled over neutral wells] (inactive).
